# Source: PubChem BioAssay AID588852 (The Scripps Research Institute Molecular Screening Center, 2011)
# Among all 360,000 compounds or so, about 4,600 (1.3%) were called active. This excerpt belongs to a sample that is enriched for actives. A number with no mark means an inactive call.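 How the source made its calls: active means percent inhibition above its own plate's cutoff, namely the mean of that plate's compound wells plus 3 SD; inactive means the rest.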
# Molecular target: Muscarinic acetylcholine receptor M1 (Homo sapiens) (UniProt P11229)
# Sequence (P11229 whole entry, looked up): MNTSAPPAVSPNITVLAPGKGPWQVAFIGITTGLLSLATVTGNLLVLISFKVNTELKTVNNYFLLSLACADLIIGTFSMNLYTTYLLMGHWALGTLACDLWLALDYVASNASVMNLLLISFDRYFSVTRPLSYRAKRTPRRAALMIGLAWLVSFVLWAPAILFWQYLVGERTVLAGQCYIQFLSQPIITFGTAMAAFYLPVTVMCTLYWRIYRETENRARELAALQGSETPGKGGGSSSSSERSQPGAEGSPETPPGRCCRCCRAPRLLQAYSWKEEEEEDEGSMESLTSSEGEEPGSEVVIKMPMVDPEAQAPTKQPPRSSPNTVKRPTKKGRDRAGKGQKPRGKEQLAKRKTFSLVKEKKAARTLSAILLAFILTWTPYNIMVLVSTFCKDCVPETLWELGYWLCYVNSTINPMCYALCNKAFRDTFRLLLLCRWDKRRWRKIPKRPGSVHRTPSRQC
# Experiment: CHRM1 blockers of acetylcholine calcium response – CHO-K1 cells, Fluo-8 calcium fluorescence, 1536-well, primary screen (AID 588852);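 further: peak over basal fluorescence ratio during 140 s after agonist addition; 0% = ACh EC80 plus DMSO and 100% = DMSO alone without agonist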
# Settings: CHO-K1 hM1, Fluo-8 calcium fluorescence, ACh EC80 antagonist; at 3 µM; active compounds read high
row,Structure (SMILES),inhibition
1,CSCCC(c1nnnn1Cc1ccccc1)N1CCN(C/C=C/c2ccccc2)CC1 (stereo not given),-4.53%
2,CCc1nc2c(OCc3cccc(OC)c3)cccn2c1N(C)C(=O)C(C)C,5.18%
3,CCOC1=C2CN(S(=O)(=O)c3ccc(C)cc3)[C@H](c3cccs3)C[C@H]2[C@H]2C(=O)N(c3ccccc3)C(=O)[C@H]2C1,1.5%
4,Cc1ccc(N(Cc2cc3ccccc3[nH]c2=O)C(=O)c2cccs2)cc1,-3.76%
5,C=CCN(c1ccc(Cl)cc1)S(=O)(=O)c1cccc(C(=O)OCC(=O)N(C)C)c1,-8.38%
6,COc1ccc(C2=Nc3ccccc3NC(=O)C2N(C(=O)c2cc3ccccc3[nH]2)c2ccccc2)cc1 (stereo not given),-26.4%
7,CSc1ccc(CNC(=O)C2(C)CCCN2C)cc1 (stereo not given),-11.7%
8,Cc1ccc(S(=O)(=O)N2CCN(C)CC2)cc1,-16.6%
9,CC(C)C(=O)Nc1nnc(Sc2ccc(N(C)C)cc2)s1,-14.1%
10,C=C1C(=O)[C@]23C[C@H]1CCC2[C@@]1(C)C(C[C@@H]3O)[C@](C)(C(=O)O)CC[C@@H]1O (stereo not given in full),-14.8%
11,CCOC(=O)c1ccc(NC(=O)Cn2cnc3cc(C)c(C)cc32)cc1,37.4% (active)
12,CC(=O)Nc1ccc(CNc2nc(NCCN(C)C)nc3cc(-c4ccccc4)sc23)cc1,-17.6%
13,CN(C)C(CNC(=O)c1cccc(S(=O)(=O)Nc2ccc(Br)cc2)c1)c1ccco1 (stereo not given),-0.14%
14,COc1ccccc1OCCCCCCN1CCN(C)CC1,-0.37%
15,CCCC(CNC(=O)COC(=O)C1=NNC(=O)CC1)c1ccc(Cl)cc1Cl (stereo not given),-6.04%
16,CCCOc1ccc(F)cc1-c1cc(C(=O)Nc2ccc(F)c(Cl)c2)[nH]n1,58.9% (active)
17,COC(=O)c1ccc2nc(-c3cccc(Br)c3)c(Cc3ccc(OC)cc3C)n2c1,-41.3%
18,C=C(C)c1cccc(C(C)(C)NC(=O)N2CCN(c3ncccn3)CC2)c1,-3.97%
19,O=C(NC(Cc1ccc(O)cc1)C(=O)O)/C(=C/c1ccccc1)NC(=O)c1ccccc1 (stereo not given),-14.6%
20,CC(C)C[C@H]1CNC(=S)N1C[C@H]1CCCN1C[C@H](Cc1ccc(O)cc1)N1C[C@H](Cc2ccc(O)cc2)N(CC2CCCCC2)C1=S,1.57%
21,Cc1cc2oc(=O)cc(CN(C)Cc3ccccc3)c2cc1Cl,-3.35%
22,CCCCC(=O)N(C)c1c(CC)nc2c(OCc3ccc(Cl)cc3Cl)cccn12,23.1%
23,O=C(CC(O)(C(F)(F)F)C(F)(F)F)Nc1ccc(Cl)c(Cl)c1,41.1% (active)
24,CCCCCC(O)(CCN1CCCCC1)c1ccccc1 (stereo not given),99.8% (active)
25,Cc1nn(CCCC(=O)NCc2ccccc2Cl)c(=O)c2nccn12,-19.9%
26,O=C1C=C(c2ccccc2)CCC1,6.35%
27,O=C(Cn1cnc2ccccc2c1=O)NCC1COc2ccccc2O1 (stereo not given),-3.89%
28,CC(C)CN1CCC1(C)C(=O)Nc1ccc(OC(F)F)cc1 (stereo not given),1.99%

row,Structure (SMILES),inhibition
1,COc1ccc(CCNc2ncnc3nc[nH]c23)cc1OC,5.06%
2,Cc1ccc(-c2nc(C#N)c(NCCCn3ccnc3)o2)cc1,-17.5%
3,Nc1ncnc2c1ncn2[C@@H]1O[C@H](C(=O)N2CCCN(Cc3ccccc3F)CC2)[C@@H](O)[C@H]1O,-21.5%
4,NCCCNC(=S)NCCCN(Cc1ccc(Cl)cc1)c1ccc(Br)cn1,-0.49%
5,O=C(NCc1ccc2c(c1)OCO2)c1cc2c(s1)CS(=O)(=O)C2,4.31%
6,CCCN1C2CCCC1CC(NC(=O)c1cccc(OC)c1)C2 (stereo not given),-14.2%
7,CCOc1ccc(Nc2nc(Cc3nnc(SCC(=O)c4ccc(C)cc4)o3)cs2)cc1,13% (active)
8,COc1ccc(-c2ccc(C(=O)NCCN3CCOCC3)c3occc23)c(C)c1,1.54%
9,COc1ccc(CC(=O)Nc2nc(-c3ccc(F)c(F)c3)cs2)cc1OC,37.2% (active)
10,COC(=O)c1ccc(NC(=O)CN(c2ccc(C)cc2)S(=O)(=O)c2c(C)n[nH]c2C)cc1,-8.36%
11,COC(=O)c1ccc(NC(=O)CSc2nnc(-c3ccncc3)n2C)cc1,-9.95%
12,C[C@H]1CN([C@@H](C)CO)C(=O)CCCn2cc(nn2)CO[C@@H]1CN(C)S(=O)(=O)c1cccc(C#N)c1,-7.84%
13,CCn1cc(-c2cc(C(=O)O)on2)c(C)n1,-5.04%
14,Cc1c(CN2CCCC(C(=O)c3cccc(Cl)c3)C2)c(=O)n(-c2ccccc2)n1C (stereo not given),27.6% (active)
15,Cc1cccc2c1-c1sc(C(=O)NCCCN3CCc4ccccc4C3)cc1CO2,58.2% (active)
16,CC(=O)Nc1ccc(NC(=O)[C@@H](NC(=O)c2cccc(C)c2)C(C)C)cc1,-11.7%
17,COCC(C)NCc1cc(Br)ccc1OC (stereo not given),-2.87%
18,CCN(CC(=O)N1CCCC1)S(=O)(=O)c1ccc(F)cc1,-13%
19,O=C(c1ccco1)N1CCN(C(=O)C2c3ccccc3Oc3ccccc32)CC1,11.3%
20,CN(CC(=O)Nc1ccc(F)cc1)CC(=O)Nc1ccc(Cl)c(S(=O)(=O)N2CCOCC2)c1,-20.8%
21,Cc1cc(C)n(CC(=O)Nc2ccc([N+](=O)[O-])cc2)n1,-1.63%
22,COc1cc2ccccc2cc1C(=O)Nc1ccc(S(=O)(=O)Nc2cc(C)on2)cc1,103% (active)
23,COc1ccccc1C1SCCN1C(=O)c1ccc([N+](=O)[O-])cc1 (stereo not given),62% (active)
24,Cc1ccccc1NC(=O)CSC1=NCCN1,-2.31%
25,O=C(NCC(=O)N(CC1CCCO1)C(C(=O)NC1CCCCC1)c1ccccc1)c1ccco1 (stereo not given),-7.84%
26,CC(=O)Nc1ccc(OC(=O)COc2ccc(Br)cc2)cc1,1.05%
27,Cn1c(SCC(=O)N2CCCc3ccccc32)nc2ccccc2c1=O,31.9% (active)
